Compound activity from PubChem.
Sfp inh: qHTS Assay for Inhibitors of Bacillus subtilis Sfp phosphopantetheinyl transferase (PPTase) | 4'-phosphopantetheinyl transferase ffp (Bacillus subtilis), Q9F4F7 | Biochemical Sfp PPTase activity, qHTS | Potency, µM, inactives show largest response in the series, negative = inhibition, most hits filed as inhibitors | hit rate 3.5% among 310,000;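 also: the enzyme is Sfp with the accession as filed and its product quenches rhodamine fluorescence; 0% = enzyme reaction without inhibitor and -100% = no enzyme wells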
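Reaction rates are the 30-min fluorescence difference (ex 525, em 598 nm) in wells containing 15 nM Sfp, 5 uM rhodamine-CoA and 12.5 uM BHQ-2-YbbR at pH 7.6 with 10 mM MgCl2.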
G9a block: qHTS Assay for Inhibitors of Histone Lysine Methyltransferase G9a; Histone-lysine N-methyltransferase EHMT2 (Homo sapiens), Q96KQ7; G9a H3K9 monomethylation, AlphaScreen, 2 h; Potency, µM (series often up to 102 µM), for inactives: at the top dose activity, negative = inhibition, hits mostly inhibitors; hit rate 8.8% among 350,000; AID 504332, 2011; also: % is scaled to controls: 0 for no effect and ±100 for the full control effect; nearly all actives have a fitted effect of over 75% in size
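G9a (20 nM) preincubated 15 min RT with compounds, then 500 nM biotinylated H3K9 peptide and 20 uM SAM added; 2 h RT reaction. Monomethyl-H3K9 product detected by AlphaScreen with anti-H3K9me1 antibody, streptavidin donor and anti-rabbit IgG acceptor beads.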
JMJD2A Tudor inh: qHTS Assay for Inhibitors of JMJD2A-Tudor Domain; AlphaScreen JMJD2A-Tudor / H3K4me3 peptide binding; Potency, µM (top dose mostly 114 µM), without a hit: at the top dose activity change, negative = inhibition, hits mostly inhibitors; hit rate 4.4% among 390,000; AID 504339, 2011; also: % is scaled to controls: 0 for no effect and ±100 for the full control effect; nearly all actives have a fitted effect of over 50% in size
PLK1 PBD block: qHTS for Inhibitors of PLK1-PDB (polo-like kinase 1 - polo-box domain): Primary Screen; Serine/threonine-protein kinase PLK1 (Homo sapiens), P53350; Plk1 PBD binding of FITC phosphopeptide, fluorescence polarization; Potency, µM, without a hit: max response, negative = inhibition, hits mostly inhibitors; hit rate 2.8% among 360,000; also: series mostly up to about 57 µM; % is scaled to controls: 0 for no effect and ±100 for the full control effect; nearly all actives have a fitted effect of over 65% in size
HP1b chromo inh: HTS for Inhibitors of HP1-beta Chromodomain Interactions with Methylated Histone Tails; Chromobox protein homolog 1 (Homo sapiens), P83916; AlphaScreen HP1-beta / biotin-H3K9me3 peptide binding; Potency, µM (series often up to 114 µM), without a hit: at the top dose activity change, negative = inhibition, actives largely listed as inhibitors; hit rate 0.56% among 390,000; AID 540317, 2011; also: nearly all actives have a fitted effect of over 70% in size
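Compound inhibition of the preformed complex between 50 nM HP1-beta and 50 nM biotinylated H3K9me3 peptide was read by AlphaScreen. Buffer was PBS pH 7.4 with 0.01% Tween-20. Incubations ran 30 min at room temperature, with 10 ug/mL donor/acceptor beads.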
BAZ2B block: qHTS Assay for Inhibitors of BAZ2B; AlphaScreen BAZ2B-H3K14Ac peptide displacement; Potency, µM (doses to about 114 µM), for the others: top-dose activity change, negative = inhibition, actives largely listed as inhibitors; hit rate 4.4% among 360,000; AID 504333, 2011; also: % is scaled to controls: 0 for no effect and ±100 for the full control effect; nearly all actives have a fitted effect of over 60% in size
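BAZ2B 50 nM plus b-H3(5-23)K14Ac 50 nM, PBS pH 7.4/0.01% Tween-20, 30 min RT; compound added (max 110 uM), 30 min RT; streptavidin donor/Ni-chelate acceptor beads 10 ug/mL final, 20 min dark; AlphaScreen read.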
Starred values were filed as active, the others as inactive; ? = inconclusive; . = not tested or not shown; ! = not confirmed by another sample; [ ] = remark or other dose. Sampled rows, rich in hits. Any-hit rate of the full collection: about 12%. Calls follow the shape of the dose curve; as a rule, active = well fitted curve in the direction sought with a large enough effect; inconclusive = small, poorly fitted or top-dose-only effect, or another doubt; inactive = no such curve, though single readings can be large; an effect the other way counts as inactive or inconclusive. Potency is read from the fitted curve at half-maximal effect.

SMILES	Sfp inh	G9a block	JMJD2A Tudor inh	PLK1 PBD block	HP1b chromo inh	BAZ2B block
O=C(COC(=O)Cc1ccccc1[N+](=O)[O-])NNC(=O)c1ccc([N+](=O)[O-])cc1	.	12.8%[12.7 µM]	-14.7%	-2.7%	37.6%	15.2%
CCC(C)c1ccc(S(=O)(=O)Nc2cccnc2)cc1 (stereo not given)	3.8%	50.1µM*	-30.2%	-11.6%	45.8%	-31.2%
CC1(C)CC(=O)C(C(c2cccc([N+](=O)[O-])c2)C2C(=O)CC(C)(C)CC2=O)C(=O)C1	-9.2%	0.7%[59 µM]	-16.3%	-21.6%	28.3%	-0.1%
Cc1ccccc1C(=O)Nc1ccc(C(=O)N/N=C/c2ccc(O)c(Br)c2)cc1	10.7%	.	-17.0%	-4.9%	15.1%	-20.2%
CS(=O)(=O)N1CCCC(C(=O)NCCCN2CCOCC2)C1 (stereo not given)	14.1%	-4.4%	-11.3%	0.2%	36.7%	-2.0%
CC(C)Cc1ccc(C(C)/C=C2/CCC(CN3CCCCC3)C2=O)cc1 (stereo not given)	.	.	?	13.4µM*	29.6%	.
CCCCn1c(N)c(N(CCC(C)C)C(=O)c2ccc([N+](=O)[O-])s2)c(=O)[nH]c1=O	.	79.4µM*	-21.3%	-10.1%	-5.2%	6.5%
CCN1C(=O)N[C@H](c2ccc(Br)cc2)C(C(C)=O)=C1C	89.1µM*!	44.7µM*	-22.0%	-27.3%	24.6%	3.3%
CC(=O)C1C(=O)CC(c2ccc(Cl)cc2)CC1=O (stereo not given)	18.4%	56.2µM*	?	1.6%	9.4%	-23.3%
CC(=O)c1c(N2CCN(C(=O)c3ccco3)CC2)nc(=S)n(-c2ccccc2)c1C	16.7%	9.6%[59 µM]	-2.6%	-9.7%	13.2%	8.9%
CCOC(=O)C1C(=O)CC(C)(O)C(C(=O)OCC)C1c1ccco1 (stereo not given)	9.7%	-34.2%[12.7 µM]	-19.1%[11.4 µM]	3.36µM*	-17.4%	9.2%
O=C(Nc1cc(S(=O)(=O)N2CCCCC2)ccc1O)c1ccccc1NS(=O)(=O)c1ccc(F)cc1	-6.2%	?	?	26.7µM*	-19.3%	-26.6%
O=C(CSc1ncn[nH]1)N1N=C2/C(=C\c3ccco3)CCCC2C1c1ccco1 (stereo not given)	.	.	-31.7%	-4.7%	-7.1%	.
CC(=O)Nc1ccc(S(=O)(=O)NCc2ccc3c(c2)cc(C)n3C)cc1	-12.1%	79.4µM*	?	-4.5%	-1.3%	?
COc1ccc(N2CC(C)(C)C2=O)cc1	13.9%	-4.9%	-2.7%	-8.9%	28.5%	-1.1%
N=C1C=CC=C2C1=NC1(CCCCC1)N2O	8.91µM*	?	?	-4.5%	?	44.7µM*
COC(=O)c1oc2ccc(Br)cc2c1NC(=O)CCN1CCOCC1	13.3%	-21.1%	-12.0%	2.2%	19.4%	-3.0%
CC(C)(C)OC(=O)N/N=C/c1ccc(N2CCOCC2)s1	-8.4%	15.8µM*	-16.3%	0.4%	12.5%	-3.9%
O=C(CCCc1ccccc1)c1ccccc1	2.5%	198.1%	146.1%	0.1%	222.4%	156.9%
CCC(C)NC(=O)C1CCN(S(=O)(=O)c2ccc(OC)cc2)CC1 (stereo not given)	9.8%	-3.4%[59 µM]	1.3%	-1.5%	20.4%	-2.7%
Cc1ccc(NC(=O)COC(=O)c2nn(C)cc2Cl)cc1	16.8%	3.8%	-15.0%	-11.7%	-13.2%	-6.4%
COc1ccccc1NC1CCCCC1NS(=O)(=O)c1ccc(C)cc1 (stereo not given)	2.4%	.	?	1.2%	-3.0%	-2.1%
Cc1[nH]c2ccccc2c1C(c1ccccn1)N1CCC(C(N)=O)CC1 (stereo not given)	63.1µM*	1.58µM*	?	6.7µM*	-34.1%	.
O=c1c2c(C(F)(F)F)cc(C(F)(F)F)nc2[nH]n1-c1ccccc1	-8.1%	7.94µM*	?	-11.1%	-22.6%	?
Cc1ccccc1-c1nc(CS(=O)CC(=O)NC(C)CCc2ccccc2)c(C)o1 (stereo not given)	-12.6%	70.8µM*	-31.1%	?	20.0%	?
SMILES	Sfp inh	G9a block	JMJD2A Tudor inh	PLK1 PBD block	HP1b chromo inh	BAZ2B block
CCOCCCn1c(SCC(=O)Nc2ccc(OC)cc2)nc2ccccc2c1=O	50.1µM*	31.6µM*	0.0%	?	-20.7%	0.3%
Cc1nnc(NC(=O)CSc2ccc3nnc(-c4cccnc4)n3n2)s1	-12.5%	?	.	.	.	-21.6%
Cc1ccc(NC(=O)C(C)S)cc1 (stereo not given)	39.8µM*	19.4%	-2.8%	-3.9%	48.3%	3.3%
COc1ccc(-c2sc3ccc(N4CCOCC4)cc3c2C#CC(C)(C)O)cc1	.	-2.3%[0.501 µM]	?	1.6%	26.9%	50.1µM*
CCCCOc1ccc(C2=NC(c3cccs3)=Nc3ccc(OC)cc3N2)cc1	.	?	39.8µM*	.	-22.9%	?
O=C(O)C(CCCCN1C(=O)c2ccccc2C1=O)N1C(=O)c2ccccc2C1=O (stereo not given)	-3.9%	?	-7.6%	-2.9%	46.3%	89.1µM*
COc1ccc(C2C(C#N)=C(N)N3C(=C2C#N)Sc2ccccc23)cc1 (stereo not given)	-2.1%	6.31µM*	.	.	.	-0.1%
COC(=O)C1=C(C(=O)OC)[C@@H]2Nc3ccccc3[C@@]23C[C@@H](C(=O)OC)N(S(=O)(=O)c2ccc(OC)cc2)C3=N1	-13.3%	.	.	.	.	.
Cc1cccc(OCCn2ccnc2)c1	-1.0%	?	5.0%	4.5%	32.2%	-18.5%
O=c1[nH]c(NCCCO)nc2c1C1(CCCC1)Cc1ccccc1-2	-13.1%	24.6%[59 µM]	-22.6%	-5.0%	7.4%	-5.0%
O=C(O)c1ccccc1NS(=O)(=O)c1ccc(NN=Cc2ccc(F)cc2)c([N+](=O)[O-])c1	.	.	44.7µM*	23.8µM*	?	.
CC1=CC(C)(C)NC(=S)N1c1cccc2ccccc12	27.6%	-11.7%[59 µM]	6.2%	0.9%	30.3%	-3.1%
CC(=O)Oc1ccc2c(C)cc(=O)oc2c1	17.9%	0.3%[59 µM]	12.1%	-3.7%	37.9%	7.9%
CC(C)Oc1ccc2c(=O)c3cc(C(=O)O)ccc3oc2c1	8.6%	.	.	.	.	.
CS[C@@H]1SC[C@H]2C(=O)N(C)C(C(C)C)C(=O)OC[C@@H](NC(=O)c3cnc4ccccc4n3)C(=O)N[C@@H](C)C(=O)N(C)[C@H]1C(=O)N(C)C(C(C)C)C(=O)OC[C@@H](NC(=O)c1cnc3ccccc3n1)C(=O)N[C@@H](C)C(=O)N2C (stereo not given in full)	7.0%	.	.	.	.	.
Cc1ccc(CN2CCNC(=O)C2CC(=O)N(C)C2CCOCC2)cc1 (stereo not given)	6.4%	50.1µM*	-7.5%	-2.4%	40.0%	2.7%
O=C(CSc1ccc(-c2ccccn2)nn1)NC1CCCCC1	-27.1%	30.6%	3.55µM*	-4.7%	29.6%	3.98µM*
S=c1cnc2ccccc2[nH]1	20µM*	1µM*	4.47µM*	11.9µM*	?	56.2µM*
CC1CCCC(C)N1/N=C/c1ccc([N+](=O)[O-])cc1 (stereo not given)	-14.8%	-39.5%[2.33 µM]	35.5µM*	-9.1%	?	39.8µM*
CN(C)c1ccc(NC(=S)c2ccccn2)cc1	44.7µM*	8.91µM*	11.2µM*	13.4µM*	12.6µM*	2.82µM*
Clc1cccc(N/N=C/c2ccc(N3CCOCC3)s2)c1	?	1.12µM*	-13.9%	-8.8%	21.0%	50.1µM*
